# Screening results (PubChem BioAssay)
# The list is not random: actives were taken first. Their share in the collection is about 5.4%.
# ALR inh: inhibitors of human sulfhydryl oxidase ALR; purified ALR, DTT oxidation, H2O2 HRP-luminol luminescence; AID 485317; inhibition, % (test concentration not listed); actives 3.8% (n = 290,000);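 active means mean replicate inhibition above about 79%, with every replicate also reaching it, limit read from the data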
# Target sequence (P55789 whole entry, looked up): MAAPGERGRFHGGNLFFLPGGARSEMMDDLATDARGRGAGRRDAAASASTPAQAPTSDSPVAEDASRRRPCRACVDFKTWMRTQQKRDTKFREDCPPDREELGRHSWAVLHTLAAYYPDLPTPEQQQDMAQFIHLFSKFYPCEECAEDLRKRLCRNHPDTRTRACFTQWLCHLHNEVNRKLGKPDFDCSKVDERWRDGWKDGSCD
# APOBEC3A inh: blocks human APOBEC3A ssDNA deamination; AID 493011; recombinant A3A, FAM/TAMRA ssDNA deamination fluorescence; actives 0.41% (n = 330,000); inhibition, % at 20 µM; P31941;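 active means at least 40% inhibition at 20 µM here, with at most 30% in a related deaminase screen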;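 further: plate controls were A3A with DMSO for no effect and wells lacking A3A enzyme for full effect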
# rCAG RNA binder: molecules binding r(CAG) RNA repeats; r(CAG) RNA repeat, TO-PRO-1 dye displacement fluorescence; inhibition, % at 3 µM; actives 1.3% (n = 370,000); AID 651821;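 active means inhibition above the plate cutoff, the mean of all test compounds on that plate plus 3 SD, cut at about 35% in these data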;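 further: 0% = DMSO alone and 100% = 100 µM mitoxantrone as full dye displacement; higher means more dye released from RNA so lower well fluorescence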
# A3G deaminase: blocks human APOBEC3G single-stranded DNA deamination | AID 493012 | inhibition, % at 20 µM | Q9HC16 | actives 0.28% (n = 330,000) | recombinant A3G, ssDNA deamination FAM/TAMRA fluorescence;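 active means inhibition of at least 40% at 20 µM, with no more than 30% in the related APOBEC3A deaminase screen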;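 further: plate controls were DMSO wells with A3G for no effect and wells lacking A3G enzyme for full effect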
# PHOSPHO1 inh: blocks human PHOSPHO1 phosphatase activity; Q8TCT1; recombinant PHOSPHO1, absorbance phosphatase assay; inhibition, % at 13.3 µM; actives 1.1% (n = 290,000); AID 1565; in the data active means inhibition above about 60%
# Target sequence (Q8TCT1 whole entry, looked up): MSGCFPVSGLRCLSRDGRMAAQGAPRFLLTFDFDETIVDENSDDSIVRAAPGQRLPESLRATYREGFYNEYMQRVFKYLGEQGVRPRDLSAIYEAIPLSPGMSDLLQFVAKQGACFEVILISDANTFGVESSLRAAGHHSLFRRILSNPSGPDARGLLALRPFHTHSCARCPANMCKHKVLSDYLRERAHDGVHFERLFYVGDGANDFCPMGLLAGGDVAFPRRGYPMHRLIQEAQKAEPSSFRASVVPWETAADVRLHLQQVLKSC
# aDG glyco act: alpha-DG glycosylation activation. AID 624168. activation, % at 10 µM. Pro5-aDG cells, alpha-DG glycosylation AlphaScreen (IIH6); 0% Pro5, 100% B10-LARGE cell signal. actives 0.22% (n = 360,000);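 active means activation of at least 8% versus controls, or a plate z-score of at least 8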;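 further: Pro5 are CHO cells carrying HIG-tagged alpha-DG that lacks glycosylation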
# rCAG binder conf: r(CAG) RNA repeat binding, confirmation; shares compounds with rCAG RNA binder; TO-PRO-1 dye displacement fluorescence; inhibition, % at 3 µM; actives 70% (n = 4,300); AID 652065;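 active means inhibition above a per-plate cutoff, the mean inhibition of sample wells plus 3 SD, cut at about 35% in these data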;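 further: loss of TO-PRO-1 fluorescence as compound displaces dye from 1x1 AA loop RNA; 0% = DMSO only wells and 100% = 100 µM mitoxantrone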
# dCAG dye counter: counter-screen for rCAG RNA binders: DNA CAG dye complex inhibitors; shares compounds with rCAG RNA binder; d(CAG) DNA oligo TO-PRO-1 dye displacement, fluorescence; inhibition, % at 3 µM; actives 94% (n = 4,300); AID 652068;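 active means inhibition above its plate's cutoff, the mean test-well inhibition plus 3 SD, cut at about 4.8% in these data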;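 further: 0% = DNA dye mix with DMSO and 100% = 100 µM mitoxantrone; hits displace the dye from DNA and so lower well fluorescence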
# DNA CAG DR: counter-screen for rCAG binders: inhibitors of DNA CAG TO-PRO-1 complex; shares compounds with rCAG RNA binder; DNA CAG/GTC duplex TO-PRO-1 dye displacement fluorescence; IC50, µM; actives 20% (n = 250); in the data active means IC50 below about 10 µM
# The depositor's hits bear a star; i = inactive; nt = no result shown.
SMILES,ALR inh,APOBEC3A inh,rCAG RNA binder,A3G deaminase,PHOSPHO1 inh,aDG glyco act,rCAG binder conf,dCAG dye counter,others
O=C1/C(=C\c2ccco2)SC(=S)N1C1CCS(=O)(=O)C1 (configuration not stated),-15.0,34.7,31.0,19.6,-111.4,0.2,nt,nt,
O=C(Nc1cc(Cl)ccc1O)c1cc(-c2ccco2)on1,nt,-0.2,45.6*,-5.3,4.0,0.0,17.8,11.9*,
Cc1ccc(/C=C2/NC(=O)N(Cc3ccccc3)C2=O)s1,-3.8,1.5,7.0,-1.4,13.7,-0.1,nt,nt,
Cc1cc(C)n(CCNC(=O)[C@@H](Cc2ccccc2)NC(=O)[C@H]2O[C@@H](n3ccc(=O)[nH]c3=O)[C@H](O)[C@@H]2O)n1,nt,nt,0.3,nt,nt,nt,nt,nt,
CCCCCCCCCCCC(=O)c1c(O)cccc1O,2.8,-0.7,41.1*,-9.0,27.7,0.1,39.3*,23.5*,
Cc1ccc2nc(N/C(=N/S(=O)(=O)c3ccc(F)cc3F)c3ccccc3)sc2c1,66.1,0.2,45.9*,-6.1,-1.1,0.3,47.7*,14.5*,
COc1ccc(-c2cc(NC(=O)Cc3c[nH]c4ccccc34)ccc2Nc2cccnc2)c(OC)c1,nt,nt,14.6,nt,nt,nt,nt,nt,
O=S1(=O)c2ccc(Br)cc2OC[C@@H](Cc2ccccc2)N1Cc1cn(Cc2ccc(C(F)(F)F)cc2)nn1,nt,nt,5.2,nt,nt,nt,nt,nt,
CCCCN(CCCC)c1ccc(C(=O)c2ccccc2C(=O)O)c(O)c1,89.8*,-2.1,71.8*,-1.9,37.3,-0.2,56.8*,20.7*,
CSc1nc2nc(-c3ccccc3)cc(=O)n2[nH]1,2.5,-3.7,5.1,-2.7,10.6,0.5,nt,nt,
Cc1ccc(S(=O)(=O)N2[C@@H](c3ccc(F)cc3)C(C(=O)O)=CC[C@H]2c2ccc3c(c2)OCO3)cc1,14.8,-2.3,53.0*,-1.8,nt,-0.1,51.1*,16.6*,
N#CC(/C(=N/S(=O)(=O)c1cccs1)c1ccccc1)c1nc2ccccc2[nH]1 (configuration not stated),2.9,1.5,42.3*,-0.6,-1.7,-0.1,22.8,3.8,
O=C(Nc1cccc([N+](=O)[O-])c1)c1cc2ccccc2cc1O,13.7,-1.8,39.0*,-3.8,33.4,-0.2,37.3*,15.8*,
Fc1ccc2cc(C3=CCCCC3)ncc2c1,nt,nt,19.2,nt,nt,nt,nt,nt,
Cc1ccc(CNC(=O)CS(=O)(=O)Cc2nc(-c3ccccc3F)oc2C)cc1,-9.8,1.4,7.4,13.1,17.6,-0.1,nt,nt,
C=CCN1C(=O)[C@H](CC(=O)NCC23CC4CC(CC(C4)C2)C3)[C@@]2(C(=O)OC)CCCCC=C12,nt,nt,2.8,nt,nt,nt,nt,nt,
O=C1OC(c2ccccc2)(c2cc(Br)c(O)c(Br)c2)c2ccccc21 (configuration not stated),nt,nt,49.8*,nt,nt,-0.1,57.1*,15.7*,
CN(Cc1ccccc1)C(=O)OCc1cn(Cc2cc(F)ccc2F)nn1,nt,nt,-1.1,nt,nt,nt,nt,nt,
Cc1cc(-c2n[nH]c(=S)n2/N=C/c2c[nH]c3ccccc23)n[nH]1,51.9,0.6,4.2,31.9,27.3,0.0,nt,nt,
CC1(C(=O)NS(=O)(=O)c2ccccc2Cl)CCN1C(=O)CC(c1ccccc1)c1ccccc1 (configuration not stated),nt,nt,50.1*,nt,nt,-0.2,44.7*,9.2*,
O=S1(=O)N[C@@H](Cc2ccccc2)COc2cccc(NCCO)c21,nt,nt,0.5,nt,nt,nt,nt,nt,
